According to PubChem BioAssay (NCATS):
Several values for one entry are separate records, joined by “and”; a condition that tells them apart may be missing. Equal entries are not always repeated. A number with no mark means an inactive call. Inconclusive results are not listed. Where a call stands in place of a potency, no number is given. Activity calls are given as the source filed them. Unless noted, calls come from the whole dose curve; as a rule, active = well fitted curve in the direction sought with a large enough effect; inconclusive = small, poorly fitted or top-dose-only effect, or another doubt; inactive = no such curve, though single readings can be large; an effect the other way counts as inactive or inconclusive.

Experiments:
[1] = biological target: Nuclear receptor subfamily 1 group I member 2 (Rattus norvegicus) (UniProt Q9R1A7); assay: qHTS assay for small molecule activators of the rat pregnane X receptor (rPXR) signaling pathway (AID 651751; call rule not given here); settings: rPXR reporter cells, luciferase (One-Glo), 24 h
Nuclear receptor subfamily 1 group I member 2 (Rattus norvegicus), sequence (Q9R1A7 whole entry, looked up): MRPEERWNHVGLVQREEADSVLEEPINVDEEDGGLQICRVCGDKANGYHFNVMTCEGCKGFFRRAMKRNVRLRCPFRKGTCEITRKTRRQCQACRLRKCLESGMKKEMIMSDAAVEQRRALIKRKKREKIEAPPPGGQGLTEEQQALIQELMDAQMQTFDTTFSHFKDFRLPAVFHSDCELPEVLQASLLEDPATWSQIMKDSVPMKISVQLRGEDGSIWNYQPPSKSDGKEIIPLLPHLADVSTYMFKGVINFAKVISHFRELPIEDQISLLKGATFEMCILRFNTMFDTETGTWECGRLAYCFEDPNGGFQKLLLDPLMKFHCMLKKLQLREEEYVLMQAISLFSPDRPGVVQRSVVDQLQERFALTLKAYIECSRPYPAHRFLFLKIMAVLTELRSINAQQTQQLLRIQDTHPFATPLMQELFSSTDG

astro = assay: Drug repurposing screens with cells derived from glioblastoma tumor samples (AID 1345199); settings: viability, ATP luminescence, 48 h; series mostly up to 45.9 µM; note: nearly all actives have a fitted effect of over 40% in size
Method in brief: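 Primary testing used CD133+ neurospheres from four GBM patients, seven concentrations, 48 h exposure and ATP-based viability; confirmation added three slower-growing patient lines.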

[2] = qHTS assay for small molecule activators of the human pregnane X receptor (PXR) signaling pathway (AID 720659; call rule not given here); settings: DPX-2 HepG2 CYP3A4-luciferase, 24 h; series mostly up to 92.3 µM
[3] = qHTS assay to identify inhibitors of the type 1 interferon - major histocompatibility complex class I in skeletal muscle: Counter screen cell viability and HiBit confirmation (AID 1347412); settings: iHSKM muscle cells + IFN-b, HiBiT or CellTiter-Glo, 24 h; Potency: HiBiT unless noted; Viability, at 45.9 µM (top of the series); note: nearly all actives have a fitted effect of over 60% in size; note: potency is the fitted concentration of half-maximal effect
Method in brief: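 CRISPR HLA-B*08:01-HiBit immortalized human myoblasts (C25cl48) stimulated with 4 ng/ml IFN-beta and compounds (12-point 1:3, top 46 uM final) for 24 h at 37 C. Duplicate plates read by HiBit lytic luminescence or CellTiter Glo ATP.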

| Structure (SMILES) | max response [1] | Potency (astro) | outcome [2] | Potency [3] |
| --- | --- | --- | --- | --- |
| Oc1c(I)cc(Cl)c2cccnc12 | -1.19% |  |  |  |
| CC(O)(P(=O)(O)O)P(=O)(O)O | -3.46% | inactive | inactive |  |
| CC(O)C(=O)O (configuration not stated) | 2.35% | inactive | inactive |  |
| C[C@]12C=CC(=O)C=C1[C@@H](F)C[C@@H]1[C@@H]2[C@@H](O)C[C@@]2(C)[C@H]1CC[C@]2(O)C(=O)CO |  | inactive |  | inactive |
| CCCCC(CC)CN=C(N)NC(N)=NCCCCCCN=C(N)NC(N)=NCC(CC)CCCC (configuration not stated) |  |  |  | 22.2 µM [Viability] (active) |
| CCCC(=O)O[C@]1(C(=O)CO)CC[C@H]2[C@@H]3CCC4=CC(=O)CC[C@]4(C)[C@H]3[C@@H](O)C[C@@]21C |  | inactive |  | inactive |
| C[C@]12CCC(=O)C=C1[C@@H]1C[C@@H]1[C@H]1[C@@H]3[C@@H]4C[C@@H]4[C@@]4(CCC(=O)O4)[C@@]3(C)CC[C@@H]12 |  | inactive |  |  |
| O=C1OC(c2ccc(O)cc2)(c2ccc(O)cc2)c2ccccc21 | 7.44% and -0.397% |  |  |  |
| CC(=O)OCC(=O)[C@@]1(OC(C)=O)[C@@H](C)C[C@H]2[C@@H]3C[C@H](F)C4=CC(=O)C=C[C@]4(C)[C@@]3(F)[C@@H](O)C[C@@]21C |  | inactive |  | inactive |
| C[C@H]1C[C@H]2[C@@H]3CCC4=CC(=O)C=C[C@]4(C)[C@@]3(Cl)[C@@H](O)C[C@]2(C)[C@@]1(O)C(=O)CO |  | inactive | inactive | inactive |
| CN(C)/N=N/c1nc[nH]c1C(N)=O | -2.27% | inactive | inactive |  |
